According to PubChem BioAssay (NCATS):
Records with an inconclusive call do not appear. Where a call stands in place of a potency, no number is given. Activity calls are given as the source filed them. Calls follow the shape of the dose curve; as a rule, active = well fitted inhibition curve with a large enough effect; inconclusive = small, poorly fitted or top-dose-only effect; inactive = flat fitted curve, though single readings scatter.

molecular target: Glutathione peroxidase 1 (Homo sapiens) (UniProt P07203); assay: Primary qHTS Assay for Inhibitors of Recombinant Selenoprotein Glutathione Peroxidase 1 (GPX1) (AID 1845191); conditions: recombinant GPX1, GR-coupled NADPH fluorescence, 15 min; series mostly up to 48.8 µM; also: nearly all actives have a fitted effect of over 65% in size
Method in brief: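 GR-coupled assay: compounds preincubated 30 min at room temperature with GPX1, then reaction started with CHP; final 10 nM GPX1, 1 mM GSH, 0.5 mM CHP, 0.5 mM NADPH, 100 nM GR, 0.01% BSA, pH 7.5 Tris buffer. NADPH fluorescence (340/450 nm) read at 0 and 15 min.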
Potency is read from the fitted curve at half-maximal effect.

Glutathione peroxidase 1 (Homo sapiens), sequence (P07203 whole entry, looked up): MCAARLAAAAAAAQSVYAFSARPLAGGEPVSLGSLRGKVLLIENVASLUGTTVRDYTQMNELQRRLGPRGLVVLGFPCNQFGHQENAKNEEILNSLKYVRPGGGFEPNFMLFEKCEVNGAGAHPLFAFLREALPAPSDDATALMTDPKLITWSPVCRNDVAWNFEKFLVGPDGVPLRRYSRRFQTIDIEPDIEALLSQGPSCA

| Structure (SMILES) | Potency | outcome |
| --- | --- | --- |
| CC(C)(C)c1ccc(NC(=O)N2CCN(c3ncccc3Cl)CC2)cc1 | inactive |  |
| O=C(Nc1ccccc1)N1CCC(Cc2cnc3ccccc3c2)CC1 | inactive |  |
| C=C1C(=O)O[C@H]2C[C@@H](C)[C@@H]3CCC(=O)[C@@]3(C)C[C@H]12 | inactive |  |
| C=C1C(=O)OC2/C=C(\C)CC3C=C(CC/C=C(\C)CCC12)C(=O)O3 (stereo not given) | inactive |  |
| COc1cc(C(C)=O)c(OC)c2c1OC(C)(C)C=C2 | inactive |  |
| C=CCc1ccc(OC(C)Cc2ccc(OC)c(OC)c2)c(OC)c1 (stereo not given) | inactive |  |
| C=C1C(=O)O[C@@H]2[C@H]3C(C)=CC(=O)C3=C(C)CC[C@@H]12 | inactive |  |
| Cc1ccc(OC[C@H](O)[C@H](C)NC(C)C)c2c1CCC2 | inactive |  |
| O=C(NCCCn1ccnc1)c1cc(-c2ccco2)on1 | inactive |  |
| O=C(COc1ccc2ccccc2c1Br)Nc1cccnc1 | inactive |  |
| CC(=O)O[C@@H]1CC2C(/C=C(\C)C(=O)[C@@]3(O)C[C@@H](C)[C@H](OC(=O)c4ccccc4)C3/C=C/1C)C2(C)C (stereo not given in full) | inactive |  |
| C/C=C(/C)C(=O)O[C@@H]1C[C@@H](OC(=O)CC(C)C)C2(C)C3C(=O)C=C(C)C2C3C1(C)C (stereo not given in full) | inactive |  |
| C=C(C)C(=O)OC1CC2(C)OC(=CC2=O)C(=C)CC2OC(=O)C(=C)C12 (stereo not given) | inactive |  |
| C/C=C(/C)C(=O)OC1C=C2C3C(C)C(C)C(OC(=O)C(C)C(C)O)CC3(C)CCC2(C)C2(C)CC(OC(C)=O)C3C(C)(C)C(O)C(=O)CC3(C)C12 (stereo not given) | inactive |  |
| C=C1C(=O)O[C@@H]2C[C@H](C)C3=CC(=O)[C@H](O)[C@@]3(C)C[C@H]12 | inactive |  |
| C=CC(=O)Nc1cccc(Nc2nc(Nc3ccc(NC4CN(CCF)C4)cc3OC)ncc2C(F)(F)F)c1 | inactive |  |
| O=C(O)c1ccc(S(=O)(=O)N(Cc2ccc(OC(F)(F)F)cc2)c2ncc(C(F)(F)F)cc2Cl)cc1 | inactive |  |
| O=C(NC[C@H]1CN(c2ccc(N3CCOCC3=O)cc2)C(=O)O1)c1ccc(Cl)s1 | inactive |  |

| Structure (SMILES) | Potency | outcome |
| --- | --- | --- |
| C=CC(=O)Nc1cc(-n2c(=O)ccc3cnc4ccc(-c5ccc(NS(C)(=O)=O)cc5)cc4c32)ccc1C | inactive |  |
| Cn1cc(-c2ccc(S(=O)(=O)n3ccc(/C=C/C(=O)Nc4ccccc4N)c3)cc2)cn1 | inactive |  |
| O=C(Nc1ccnc(NC(=O)C2CC2)c1)c1c(Cl)cccc1Cl | inactive |  |
| C[C@@H]1O[C@@H](O[C@H]2[C@@H](OC(=O)[C@]34CCC(C)(C)CC3C3=CCC5[C@@]6(C)C[C@H](O)[C@H](O[C@@H]7O[C@H](CO)[C@@H](O)[C@H](O)[C@H]7O[C@@H]7OC[C@@H](O)[C@H](O)[C@H]7O)[C@@](C)(C(=O)O)C6CC[C@@]5(C)[C@]3(C)CC4)OC[C@H](O)[C@@H]2O)[C@H](O)[C@H](O)[C@H]1O[C@@H]1OC[C@@H](O)[C@H](O)[C@H]1O (stereo not given in full) |  | inactive [at 9.52 µM] |
| O=S(=O)(c1ccccc1)N(CC(F)(F)F)c1ccc(C(O)(C(F)(F)F)C(F)(F)F)cc1 | inactive |  |
| FC(F)(F)c1ccc(/C=C/c2nc(COc3ccc(CCCCn4ccnn4)cc3)co2)cc1 | inactive |  |
| CC(=O)OC(C)(C)/C=C/C(=O)[C@](C)(O)[C@H]1C(O)C[C@@]2(C)[C@@H]3CC=C4[C@@H](C=C(O[C@@H]5O[C@H](CO)[C@@H](O)[C@H](O)[C@H]5O)C(=O)C4(C)C)[C@]3(C)C(=O)C[C@]12C (stereo not given in full) | inactive |  |
| Cc1ccc(S(=O)(=O)N2CCC[C@H]2c2ccc(F)cc2)cc1 | inactive |  |
| C=C1C(=O)OC2C(OC(=O)C=C(C)C)C(C)=C3C(=O)C=C(C)C3C(O)C12 (stereo not given) | inactive |  |
| Nc1c(S(=O)(=O)c2ccccc2)c2nc3ccccc3nc2n1-c1ccc(F)cc1 | 20.2 µM (active) |  |
| N#Cc1cccc(C(=O)Nc2cc(-c3ccccc3)nn2-c2ccccc2)c1 | inactive |  |
| Cc1ccc(C(=O)Nc2ccc(CN3CCN(C)CC3)c(C(F)(F)F)c2)cc1C#Cc1cnc2[nH]ncc2c1 | inactive |  |
| O=C(Nc1ccc(C(F)(F)F)cn1)N1CCN(c2ncccc2C(F)(F)F)CC1 | inactive |  |
| CC1=C(C(=O)Nc2cc(Cl)ccc2Cl)C(c2ccco2)C2=C(CCCC2=O)N1 (stereo not given) | inactive |  |
| COc1ccc(C(=O)Nc2c(Cl)cncc2Cl)cc1OC1CCCC1 | inactive |  |
| C=C1CC[C@@H](O)[C@]2(C)C[C@H]3OC(=O)C(=C)[C@H]3CC12 (stereo not given in full) | inactive |  |
| O=S(=O)(c1ccc(Cl)cc1)N1CCN(c2ccnc3cc(Cl)ccc23)CC1 | inactive |  |
